From PubChem BioAssay AID1159580 (chemical genetic matrix, 2015)
About 2,000 (36%) of roughly 5,500 compounds were called active. Another 18% or so got no clear call; they are omitted. No stated cut-off is given here; in the data, active means normalized growth mostly below about 0.91 (no sharp cut-off); inconclusive means no clear call, values can overlap the other calls; inactive means mostly above about 0.92. This is one part of the list.

Assay: chemical genetic growth profiling, strain panel (AID 1159580);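 further: tested at 20 µM; growth read once vehicle control cultures reached saturation at 30 °C; 1 = growth at the plate median or of vehicle wells; lower values mean less growth of the strain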
Settings: S. cerevisiae deletion strains, growth OD
[1] = locus YDR150W, strain NUM1, active compounds read low
[2] = locus YGR078C, strain PAC10, active compounds read low
[3] = locus YJR075W, strain HOC1, active compounds read low
[4] = locus YMR263W, strain SAP30, active compounds read low
[5] = locus YNL153C, strain GIM3, active compounds read low
[6] = locus YPL055C, strain LGE1, active compounds read low

Measured: normalized growth

CCC(=O)N1CCN(C(=O)c2ccccc2)CC1
inactive: locus YAL040C, strain CLN3, active compounds read low 1.04 | locus YCL061C, strain MRC1 (second series), active compounds read low 0.992 | [1] 1.01 | locus YDR363W, strain ESC2, active compounds read low 0.993 | locus YER002W, strain NOP16, active compounds read low 1 | [2] 0.989 | [3] 1.02 | [4] 0.994 | [5] 1.05 | locus YNL175C, strain NOP13, active compounds read low 1.02 | locus YNL197C, strain WHI3, active compounds read low 0.983 | locus YNL224C, strain SQS1, active compounds read low 0.994 | locus YOR083W, strain WHI5 (second series), active compounds read low 1.03 | [6] 1

O=C(CCCCCCCCC(=O)c1ccccc1)c1ccccc1
inactive: locus YAL013W, strain DEP1, active compounds read low 0.996 | locus YBR229C, strain ROT2, active compounds read low 1 | locus YCL061C, strain MRC1, active compounds read low 1.01 | locus YDL101C, strain DUN1, active compounds read low 1.01 | [1] 0.918 | locus YEL061C, strain CIN8, active compounds read low 1.01 | [2] 1.02 | locus YHR030C, strain SLT2, active compounds read low 0.964 | locus YHR087W, strain rtc3, active compounds read low 1.05 | locus YJL187C, strain SWE1, active compounds read low 1.02 | locus YJR043C, strain POL32, active compounds read low 1.01 | [3] 0.987 | locus YLR039C, strain RIC1, active compounds read low 1.04 | locus YLR058C, strain SHM2 (second series), active compounds read low 0.998 | locus YLR085C, strain ARP6, active compounds read low 0.998 | locus YLR262C, strain YPT6, active compounds read low 1.04 | locus YML094W, strain GIM5, active compounds read low 1.01 | locus YMR219W, strain ESC1, active compounds read low 0.999 | [4] 1 | [5] 0.994 | locus YNL298W, strain CLA4 (second series), active compounds read low 1.05 | locus YNL322C, strain KRE1, active compounds read low 1 | locus YNR030W, strain Alg12, active compounds read low 1.01 | locus YOL006C, strain TOP1, active compounds read low 1.01 | [6] 0.981 | locus YPL241C, strain CIN2, active compounds read low 1 | locus YPR135W, strain CTF4, active compounds read low 1
